From PubChem BioAssay (NCATS)
Results filed as inconclusive are left out. Entries that show only a call come without a potency. The source made the active and inactive calls. The call rests on the fitted dose curve; in most records, active means well fitted inhibition curve with a large enough effect; inconclusive means small, poorly fitted or top-dose-only effect; inactive means no such curve, though single readings can be large or run the other way.

Assay: P-glycoprotein substrates identified in KB-3-1 adenocarcinoma cell line, qHTS therapeutic library screen (AID 1346986); further: nearly all actives have a fitted effect of over 60% in size
Conditions: KB-3-1 parental cells viability, CellTiter-Glo, 72 h; series mostly up to 44.5 µM
Method in brief: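 Viability read by CellTiter-Glo after 72 h compound exposure in dose-response of KB-3-1 and KB-8-5-11 (P-gp-high) cells. Hits needed AC50 < 10 uM, >50% maximum response and curve class -1.1 to -2.4. Cherry-picks retested ± tariquidar, including pcDNA/MDR-19 HEK-293 pair.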

| Structure (SMILES) | Potency | outcome |
| --- | --- | --- |
| O=C(NCCN1CCCC1)c1cc(-c2ccc(CN3CCOCC3)cc2)nc2ccc(F)cc12 | inactive | – |
| CC(C)NC(=O)c1ccc(C#Cc2ccncc2)cn1 | inactive | – |
| CC(C)=CCC/C(C)=C/CO[C@@H]1O[C@H](CO[C@@H]2OC[C@](O)(CO)[C@H]2O)[C@@H](O)[C@H](O)[C@H]1O | inactive | – |
| CC1=C(C(=O)OC2OC(COC3OC(CO)C(O)C(O)C3O)C(O)C(O)C2O)C(C)(C)CCC1 (centres undefined) | inactive | – |
| CC1(C)CC[C@]2(C(=O)O[C@@H]3O[C@H](CO)[C@@H](O)[C@H](O)[C@H]3O)CC[C@]3(C)C(=CCC4[C@@]5(C)CC[C@H](O[C@@H]6O[C@H](C(=O)O)[C@@H](O[C@@H]7O[C@H](CO)[C@@H](O)[C@H](O)[C@H]7O)[C@H](O)[C@H]6O)C(C)(C)C5CC[C@]43C)C2C1 (some centres undefined) | – | inactive [at 9.29 µM] |
| N#Cc1ccc(C2CCCc3cncn32)cc1 (centres undefined) | inactive | – |
| NC(N)=NCCC[C@H](NC(=O)c1sccc1NS(=O)(=O)c1cccc2nsnc12)C(=O)O | inactive | – |
| O=C(c1c2ccccc2cc2ccccc12)N1CCC(N2CCC[C@@H](C(=O)N3CCOCC3)C2)CC1 | inactive | – |
| Cc1oc(S(=O)(=O)N2CCCCC2)cc1NC(=O)Nc1ccccc1 | inactive | – |
| CC1=CC(=O)[C@]2(O[C@@H]3O[C@@H](C)[C@H](O)[C@@H](O)[C@H]3O)C=CO[C@@H](O[C@@H]3O[C@H](CO)[C@@H](O)[C@H](O)[C@H]3O)[C@H]12 | inactive | – |
| CC1CC(O)/C=C/C(O)/C=C\C(=O)O1 (centres undefined) | inactive | – |
| C=C1[C@H](OC(C)=O)[C@H]2[C@@H](OC(C)=O)C(C)C[C@]2(OC(C)=O)C(=O)[C@H](C)/C=C/C(C)(C)C(=O)[C@H](OC(=O)C(C)C)[C@H]1OC(C)=O (some centres undefined) | inactive | – |
| COC(=O)C[C@@H]1C(C(=O)O)=CO[C@@H](O[C@@H]2O[C@H](CO)[C@@H](O)[C@H](O)[C@H]2O)/C1=C\COC(=O)/C=C/c1ccc(O)c(OC)c1 | inactive | – |
| CC(C)C1(O)NC(=O)C(CC2(O)c3ccccc3N3C(=O)C(C)(C)NC32)n2c1nc1ccccc1c2=O (centres undefined) | inactive | – |
| CC(C)=CCC/C(C)=C/CO[C@@H]1O[C@H](CO[C@@H]2O[C@@H](CO)[C@H](O)[C@H]2O)[C@@H](O)[C@H](O)[C@H]1O | inactive | – |
| CCC12CCCN3CCc4c(n(c5ccccc45)C(O)C1)C32 (centres undefined) | inactive | – |
| COC(=O)C1=COC(O[C@@H]2O[C@H](CO)[C@@H](O)[C@H](O)[C@H]2O)/C(=C\COC(=O)/C=C/c2ccccc2)C1CC(=O)OCCc1ccc(O)cc1 (some centres undefined) | inactive | – |
| CC1=C2CC(C)(C)CC2C(O)C2=C(C1)C(=O)OC2O (centres undefined) | inactive | – |
| COc1ccnc2[nH]cc(C(=O)C(=O)N3CCN(C(=O)c4ccccc4)CC3C)c12 (centres undefined) | inactive | – |
| C=C1[C@H](OC(C)=O)[C@H]2[C@@H](OC(=O)c3ccccc3)[C@@H](C)C[C@]2(O)[C@@H](OC(C)=O)[C@H](C)/C=C/C(C)(C)C(=O)[C@H](OC(C)=O)[C@H]1OC(C)=O | inactive | – |

| Structure (SMILES) | Potency | outcome |
| --- | --- | --- |
| C[C@]1(OC(=O)/C=C\c2ccc(O)cc2)C[C@@H](O)[C@]2(O)C=CO[C@@H](O[C@@H]3O[C@H](CO)[C@@H](O)[C@H](O)[C@H]3O)C12 (some centres undefined) | inactive | – |
| COc1ccc2c(c1)N1C(=O)C[C@@]34C=CC[N@+]5([O-])CC[C@H]2[C@H](CC3)[C@@]145 | inactive | – |
| OC[C@H]1O[C@@H](OCc2ccccc2)[C@H](O[C@@H]2OC[C@@H](O)[C@H](O)[C@H]2O)[C@@H](O)[C@@H]1O | inactive | – |
| Cc1cn(C[C@H](N)C(=O)O)c(=O)n(Cc2ccsc2C(=O)O)c1=O | inactive | – |
| C=C(C)C(O)COc1ccc(CC(=O)O)cc1 (centres undefined) | inactive | – |
| OC[C@H]1O[C@@H](OC[C@H]2O[C@@H](OCc3ccccc3)[C@H](O)[C@@H](O)[C@@H]2O)[C@H](O)[C@@H](O)[C@@H]1O | inactive | – |
| C[C@@H]1CC2OC(=O)C3=C2C(CCC3O)[C@@]12C[C@@H](c1ccoc1)OC2=O (some centres undefined) | inactive | – |
| COc1ccnc(CCc2nc3ncccc3[nH]2)c1 | inactive | – |
| O=C(O)/C=C/c1ccc(O[C@@H]2O[C@H](CO)[C@@H](O)[C@H](O)[C@H]2O)cc1 | inactive | – |
| C=C(CO)C(=O)O[C@H]1C[C@@]23O[C@@H]2CC/C(=C/[C@H]2OC(=O)C(=C)[C@H]12)CO[C@H]3O | inactive | – |
| C[C@H]1CC(=O)C2=C(C1)C(O)C(O)[C@@]1(O)[C@H]2C(=O)c2cccc(O)c2[C@@H]1O (some centres undefined) | inactive | – |
| C[C@@H]1O[C@@H](O[C@H]2[C@H](O)[C@@H](O)[C@H](OC[C@H]3O[C@@H](OC(=O)[C@]45CCC(C)(C)C[C@H]4C4=CCC6[C@@]7(C)C[C@@H](O)[C@H](O)[C@@](C)(CO)C7[C@H](O)C[C@@]6(C)[C@]4(C)CC5)[C@H](O)[C@@H](O)[C@@H]3O)O[C@@H]2CO)[C@H](O)[C@H](O)[C@H]1O (some centres undefined) | – | inactive [at 9.29 µM] |
| CC1(C(=O)O)CC[C@]2(C(=O)OC3OC(CO)C(O)C(O)C3O)CC[C@]3(C)C(=CCC4[C@@]5(C)CC[C@H](OC6OCC(O)C(O)C6OC6OC(CO)C(O)C(O)C6O)C(C)(C)C5CC[C@]43C)C2C1 (some centres undefined) | – | inactive [at 9.29 µM] |
| COC1OC(=O)C2=C1C1(C)CCCC(C)(C)C1CC2O (centres undefined) | inactive | – |
| CC1=C(CO)C2(C)CCCC(C)(C)C2C(O)C1O (centres undefined) | inactive | – |
| COc1cccc(CN(C(=O)CC(C)(C)C)C2CC(C(=O)N3CCNCC3)N(Cc3ccc4c(c3)OCO4)C2)c1 (centres undefined) | inactive | – |
| O=C(/C=C/c1ccc(O)cc1)OC[C@H]1O[C@H](O[C@@]2(CO)O[C@@H](CO)[C@H](O)[C@H]2O)[C@H](O)[C@@H](O)[C@@H]1O | inactive | – |
| C#CCCCn1cc(-c2cccc3c2N[C@@H](C)CC(=O)N3)cn1 | inactive | – |
| COc1cccc(Cn2ncc3c4sc(S(C)=O)cc4n(C)c3c2=O)c1 (centres undefined) | inactive | – |
